# Compound activity deposited in PubChem by several laboratories.
# This is a sample that favours compounds with a hit; in the whole collection about 3.7% have one here.
# BoNT A protease: inhibitors of Botulinum neurotoxin A light chain protease; multiplex microsphere protease substrate cleavage, flow cytometry; inhibition, % at 10 µM; 0.17% of 360,000 active; AID 588499
# BoNT F protease: blocks Botulinum neurotoxin F light chain protease; Multiplex microsphere protease cleavage assay, flow cytometry; inhibition, % at 10 µM; 0.22% of 360,000 active; AID 588497; in the data active = inhibition above about 35%, passing the limit was not always enough; inconclusive = no clear call, values can overlap the other calls
# Anthrax LF prot: anthrax lethal factor protease inhibition | multiplex microsphere protease cleavage assay, LF | inhibition, % at 10 µM | P15917 | 0.12% of 360,000 active | AID 588501
# Target sequence (P15917 whole entry, looked up): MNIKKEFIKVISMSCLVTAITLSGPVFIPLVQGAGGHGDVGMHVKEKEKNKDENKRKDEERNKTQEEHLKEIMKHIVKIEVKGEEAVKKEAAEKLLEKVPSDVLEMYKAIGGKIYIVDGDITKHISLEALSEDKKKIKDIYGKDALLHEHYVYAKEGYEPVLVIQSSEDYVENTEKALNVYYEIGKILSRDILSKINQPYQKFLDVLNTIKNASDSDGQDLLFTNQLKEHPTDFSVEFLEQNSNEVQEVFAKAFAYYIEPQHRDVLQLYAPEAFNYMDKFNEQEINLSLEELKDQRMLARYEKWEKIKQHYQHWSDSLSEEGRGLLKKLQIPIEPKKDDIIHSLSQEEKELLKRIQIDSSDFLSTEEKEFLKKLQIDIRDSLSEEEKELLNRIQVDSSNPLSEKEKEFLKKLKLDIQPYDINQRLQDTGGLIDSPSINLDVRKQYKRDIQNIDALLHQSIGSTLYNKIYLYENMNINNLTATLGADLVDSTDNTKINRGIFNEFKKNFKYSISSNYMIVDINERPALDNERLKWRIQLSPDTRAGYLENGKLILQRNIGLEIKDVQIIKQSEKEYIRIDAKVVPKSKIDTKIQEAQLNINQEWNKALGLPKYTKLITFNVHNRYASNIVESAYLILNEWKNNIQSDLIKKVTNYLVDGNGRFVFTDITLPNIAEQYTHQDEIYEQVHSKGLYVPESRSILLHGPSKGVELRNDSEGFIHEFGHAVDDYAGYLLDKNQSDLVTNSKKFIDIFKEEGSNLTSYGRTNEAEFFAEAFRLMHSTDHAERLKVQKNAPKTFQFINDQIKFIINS
# MazEF act: increases E. coli MazEF RNase cleavage of RNA. P0AE70. FAM/BHQ RNA-DNA oligo cleavage fluorescence, 5 h. activation, % at 20 µM. 0.32% of 350,000 active; in the data active = activation above about 50%
# Autofluor counter: flagged as autofluorescent in microsphere protease counterscreen; compound autofluorescence counterscreen, microsphere flow cytometry; hits give high values; fluorescence intensity (no concentration beside the values); 3.1% of 360,000 active; in the data active = fluorescence intensity above about 16000; inconclusive = no clear call, values can overlap the other calls
# Hits are given with their value; - = inactive; ? = inconclusive; . = not tested or not shown; + = active, no number; ! = not active in a repeat. Cut-off read from the data, not from the text of the source, unless noted: active = inhibition above about 30%; inconclusive = no clear call, values can overlap the other calls; inactive = below that.
SMILES,BoNT A protease,BoNT F protease,Anthrax LF prot,MazEF act,Autofluor counter
Cc1sc(NC(=S)NC(=O)c2ccccc2)c(C#N)c1C,-,-,-,-,-
COc1ccc(C2C(=O)N(C3CCCCC3)CC(=O)N2CC2COc3ccccc3O2)cc1 (stereo unspecified),-,-,-,-,21276
C=CCn1c(N)c(-c2nc3ccccc3n2C)sc1=S,-,-,-,-,22610
CC(C)OC(=O)CSc1nnc(-c2cnccn2)n1Cc1ccco1,-,-,-,-,-
C=C(C)CSc1nnc(-c2cc(OC)c(OC)c(OC)c2)n1N,-,-,-,-,21195
O=C(NCc1ccc(Cl)cc1)C1CCN(c2nnc(N3CCCC3=O)s2)CC1,-,-,-,-,-
COc1cccc(C(=O)Nc2ccc(-n3nncc3C(C)(C)C)cc2)c1,-,-,-,-,-
O=C(OCc1ccccc1)c1cccc(-c2nnc(-c3ccccc3)o2)c1,?,-,-,-,23216
CN(Cc1c(C(=O)N/N=C/c2cc(F)ccc2F)nnn1-c1nonc1N)C1CCCCC1,-,-,-,-,-
CC(=O)c1cccc(NC(=O)C2=CN3CCS(=O)(=O)N=C3C=C2)c1,-,-,-,-,-
COc1ccc(C(=O)OCC(=O)Nc2ccc(F)cc2F)cc1OC,-,-,-,-,-
O=c1cc(Cl)c(-c2ccccc2)nn1Cc1ccc(Cl)cc1,-,-,-,-,-
CCOC(=O)C1CCCN(C2CC(=O)N(c3cccc(C(F)(F)F)c3)C2=O)C1 (stereo unspecified),?,-,-,-,23785
C(=Nn1cnnc1)c1ccc2c(c1)CCC2,-,-,-,-,-
Cn1sc(NC(=O)c2cccc(Cl)c2)nc1=O,-,-,-,-,22807
Cc1ccccc1-c1noc(C2CCCCC2)n1,?,-,-,-,22659
COc1ccc(Cn2c(SCc3ccc(C)cc3)nc3cc(OC)c(OC)cc3c2=N)cc1Cl,-,-,-,-,16606
COCCNC(=O)COc1ccc(Br)cc1Cl,-,-,-,-,-
O=S(=O)(N[C@H](CO)c1ccccc1)c1ccc(Br)cc1F,-,-,-,-,-
CC(=O)NC(=O)NC1CSCC1OC(C)=O (stereo unspecified),?,-,-,-,23409
O=C1CC(N2CCN(c3ccccn3)CC2)C(=O)N1c1ccc(F)cc1 (stereo unspecified),-,-,-,-,-
O=C(Oc1c(Cl)cc(Cl)c2cccnc12)N1CCCCC1,?,-,-,-,21476
O=C(Nc1ccc2c(c1)OCO2)c1ccc2c(c1)OCO2,-,-,-,-,-
CCC(C)c1ccc2oc(-c3ccc(NC(=O)c4ncn[nH]4)cc3)nc2c1 (stereo unspecified),-,-,-,-,20099
COc1ccc2c(-c3cc4ccc(OCc5ccc(F)cc5)cc4oc3=O)cc(=O)oc2c1,-,-,-,-,-
SMILES,BoNT A protease,BoNT F protease,Anthrax LF prot,MazEF act,Autofluor counter
COc1cc(-c2n[nH]c(=S)n2-c2ccc(C)cc2)cc(OC)c1OC,-,-,-,-,-
OCCNc1nc(-c2ccccc2)c2cc(Cl)ccc2n1,-,-,-,-,-
COc1ccc2c(C)cc(N3CCCCCC3)nc2c1,-,-,-,-,-
O=C(NCc1ccccn1)C(=O)NCC1OCCN1S(=O)(=O)c1ccc(F)cc1 (stereo unspecified),-,-,-,-,-
CCc1nnc(NC(=O)c2ccc(COc3ccc(C)cc3)o2)s1,-,-,-,-,23447
CC1(C(=O)NC2CCCCCC2)CCC(=O)N1Cc1ccc2c(c1)OCO2 (stereo unspecified),-,-,-,-,16292
Cc1ccccc1OCC(=O)N1N=C(c2cccnc2)CC1(O)C(F)(F)F (stereo unspecified),-,-,-,-,-
CCCc1ncc(C(=O)c2ccc(OC)cc2)n1C,-,-,-,-,24262
Cc1ccc(C)c(C(=O)COC(=O)CCN2C(=O)C3C4CCC(C4)C3C2=O)c1 (stereo unspecified),-,-,-,-,-
N#Cc1c(-c2ccccc2F)cc(C2CC2)nc1SCC(=O)c1cccs1,-,-,-,65.4,-
O=S(=O)(c1cccc(S(=O)(=O)N2CCCC2)c1)c1cccc(S(=O)(=O)N2CCCC2)c1,?,-,-,-,21252
O=C(c1ccco1)N1CCCC(c2nc3c(nnn3Cc3cccc(Cl)c3)c(=O)[nH]2)C1 (stereo unspecified),-,-,-,-,-
O=C(O)c1ccc(F)c(S(=O)(=O)Nc2ccccc2Cl)c1,-,-,-,-,23288
Cc1ccc(C)c(S(=O)(=O)N2CCN(Cc3cc4c(cc3O)OCO4)CC2)c1,-,-,-,-,-
CCOc1ccccc1NC(=O)Cn1cnc2c(cnn2-c2ccc(C)c(C)c2)c1=O,-,-,-,162,-
Cc1ccccc1NS(=O)(=O)c1ccc(C(=O)NCC(c2ccco2)N2CCCCC2)cc1 (stereo unspecified),-,-,-,-,-
CCOCCCn1c(=N)c(C(=O)NCCN2CCOCC2)cc2c(=O)n3cccc(C)c3nc21,-,-,-,-,22990
Cc1ccccc1NC(=O)c1cccc(N2C(=O)C3C4CC(C(Br)C4Br)C3C2=O)c1 (stereo unspecified),-,-,-,-,-
COc1ccc(CCNC(=O)CN2C(=O)NC3(CCCCC3C)C2=O)cc1 (stereo unspecified),-,-,-,-,-
N#C/C(=C/c1ccc(C(=O)O)cc1)C(=O)NCc1ccccc1,?,-,-,-,17589
Cc1cc(-c2ccccc2)c2c(=O)[nH][nH]c2n1,-,-,-,-,-
Cc1c(C(N)=O)sc2ncn(CC(=O)N3CCC(C)CC3)c(=O)c12,-,-,-,-,22473
Cc1cc(NC(=O)C(C)SCC(=O)OCC(=O)N(C)c2ccccc2)no1 (stereo unspecified),-,-,-,-,-
COc1ccc(N2CCN(CC(=O)Nc3ccc(C)cc3Br)CC2)cc1,-,-,-,-,-
O=c1cc(CSc2nnc(COc3ccc(Cl)cc3)o2)c2ccccc2[nH]1,-,-,-,51,-
SMILES,BoNT A protease,BoNT F protease,Anthrax LF prot,MazEF act,Autofluor counter
CC(C)(C)OC(=O)N[C@@H](Cc1ccccc1)c1nnc(SCC(=O)c2ccc(Cl)cc2)o1,-,-,-,-,19238
CCc1ccccc1N(CC(=O)Nc1cccnc1)S(=O)(=O)c1ccccc1,-,-,-,-,-
CCOc1ccc(S(=O)(=O)NCCC2=CCCCC2)c2ccccc12,?,-,-,-,24639
CCc1ccc(NC(=O)CSC2=C(C#N)C(c3ccc4c(c3)OCO4)CC(=O)N2)cc1 (stereo unspecified),-,-,-,-,-
COCCCNC(=O)CN1C(=O)COc2ccc(S(=O)(=O)N3CCOCC3)cc21,-,-,-,-,-
O=C(CNS(=O)(=O)c1ccccc1)OCC(=O)c1ccc(OC(=O)c2ccccc2)cc1,?,-,-,-,21032
Cn1c(=O)c2c(nc(SCCCO)n2Cc2ccccc2Cl)n(C)c1=O,-,-,-,-,16181
COc1ccccc1CN=c1c([N+](=O)[O-])nn(-c2ccc3c(c2)OCCO3)n1O,-,-,-,-,-
CC(C)N1CCc2c(sc(NC(=S)NC(=O)c3ccccc3)c2C#N)C1,32,-,-,-,-
O=C(Nc1ccc(Cl)cc1C(=O)NCc1cccnc1)c1ccco1,?,-,-,-,23145
